# In paper PMC7862700, “An all-to-all approach to the identification of sequence-specific readers for epigenetic DNA modifications on cytosine”:
# How the values were obtained:
# Experiment in all cases: DAPPL (digital affinity profiling via proximity ligation, sequencing); 10 mM Tris-HCl pH 7.5, 50 mM NaCl, 1 mM DTT, 4% glycerol, room temperature, 30 min; GST-TFs on glutathione beads, 16-mer random dsDNA library, 0.1% formaldehyde crosslink after washing; high values mean tight binding
# FLI1 = molecular target: T1, FLI1 (Homo sapiens, UniProt Q01543 1-452); settings: protein: recombinant; tags: N-terminal GST; dsDNA, one strand shown
# T1 sequence: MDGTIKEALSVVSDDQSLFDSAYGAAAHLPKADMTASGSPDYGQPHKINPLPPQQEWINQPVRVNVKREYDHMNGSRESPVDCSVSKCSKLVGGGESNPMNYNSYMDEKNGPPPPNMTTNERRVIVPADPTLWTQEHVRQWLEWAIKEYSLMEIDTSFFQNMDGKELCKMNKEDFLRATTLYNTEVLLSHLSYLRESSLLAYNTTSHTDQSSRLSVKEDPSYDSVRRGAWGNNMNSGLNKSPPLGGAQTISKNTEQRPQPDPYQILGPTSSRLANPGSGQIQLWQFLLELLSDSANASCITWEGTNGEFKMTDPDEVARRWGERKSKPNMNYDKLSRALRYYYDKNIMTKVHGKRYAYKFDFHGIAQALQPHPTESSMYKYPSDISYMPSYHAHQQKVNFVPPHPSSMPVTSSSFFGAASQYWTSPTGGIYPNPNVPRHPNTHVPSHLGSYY
# Procedure, shortened: (§1)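 In yeast, human transcription factors were expressed with a GST fusion, then pulled down on glutathione beads and given DNA barcodes. Pooled with a tag-only sample, they were exposed to 200 nmole of a 16-mer random double-stranded DNA library (Tris/NaCl/DTT/glycerol buffer, room temperature, 30 min), washed, crosslinked with 0.1% formaldehyde, proximity-ligated using BsaI/T4 ligase for 1 h at 37 °C, PCR-amplified and read on an Illumina NextSeq500. Each hexamer's frequency of reads for a factor, divided by the matching frequency for the tag-only sample, gives the binding signal.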
# ELK1 = molecular target: T2, ELK1 (Homo sapiens, UniProt P19419 1-428); settings: protein: recombinant; tags: N-terminal GST; dsDNA, one strand shown
# T2 sequence: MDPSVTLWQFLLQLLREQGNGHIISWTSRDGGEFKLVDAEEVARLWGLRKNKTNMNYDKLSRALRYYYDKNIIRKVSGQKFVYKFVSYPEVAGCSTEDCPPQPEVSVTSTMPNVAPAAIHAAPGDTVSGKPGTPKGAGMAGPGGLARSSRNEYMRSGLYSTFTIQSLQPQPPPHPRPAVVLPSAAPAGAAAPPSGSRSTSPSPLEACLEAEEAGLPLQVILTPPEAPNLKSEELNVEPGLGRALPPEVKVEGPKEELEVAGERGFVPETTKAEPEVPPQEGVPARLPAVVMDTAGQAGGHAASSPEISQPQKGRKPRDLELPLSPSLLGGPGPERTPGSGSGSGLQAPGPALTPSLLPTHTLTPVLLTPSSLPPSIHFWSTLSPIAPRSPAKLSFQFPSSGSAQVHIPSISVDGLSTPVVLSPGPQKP
# Procedure, shortened: as §1
# GABPA = molecular target: T3, GABPA (Homo sapiens, UniProt Q06546 1-454); settings: protein: recombinant; tags: N-terminal GST; dsDNA, one strand shown
# T3 sequence: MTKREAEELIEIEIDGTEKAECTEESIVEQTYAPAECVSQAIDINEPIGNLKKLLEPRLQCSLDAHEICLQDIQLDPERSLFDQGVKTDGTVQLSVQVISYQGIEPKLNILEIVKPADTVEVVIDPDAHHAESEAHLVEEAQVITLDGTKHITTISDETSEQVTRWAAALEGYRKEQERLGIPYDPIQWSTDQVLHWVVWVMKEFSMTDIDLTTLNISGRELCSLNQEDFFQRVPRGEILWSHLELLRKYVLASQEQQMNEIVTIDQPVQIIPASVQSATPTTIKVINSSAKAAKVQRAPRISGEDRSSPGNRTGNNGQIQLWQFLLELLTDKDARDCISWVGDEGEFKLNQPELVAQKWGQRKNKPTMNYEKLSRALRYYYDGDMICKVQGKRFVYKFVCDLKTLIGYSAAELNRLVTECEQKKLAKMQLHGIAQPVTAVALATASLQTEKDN
# Procedure, shortened: as §1
# ERG = molecular target: T4, ERG (Homo sapiens, UniProt P11308 1-479); settings: protein: recombinant; tags: N-terminal GST; dsDNA, one strand shown
# T4 sequence: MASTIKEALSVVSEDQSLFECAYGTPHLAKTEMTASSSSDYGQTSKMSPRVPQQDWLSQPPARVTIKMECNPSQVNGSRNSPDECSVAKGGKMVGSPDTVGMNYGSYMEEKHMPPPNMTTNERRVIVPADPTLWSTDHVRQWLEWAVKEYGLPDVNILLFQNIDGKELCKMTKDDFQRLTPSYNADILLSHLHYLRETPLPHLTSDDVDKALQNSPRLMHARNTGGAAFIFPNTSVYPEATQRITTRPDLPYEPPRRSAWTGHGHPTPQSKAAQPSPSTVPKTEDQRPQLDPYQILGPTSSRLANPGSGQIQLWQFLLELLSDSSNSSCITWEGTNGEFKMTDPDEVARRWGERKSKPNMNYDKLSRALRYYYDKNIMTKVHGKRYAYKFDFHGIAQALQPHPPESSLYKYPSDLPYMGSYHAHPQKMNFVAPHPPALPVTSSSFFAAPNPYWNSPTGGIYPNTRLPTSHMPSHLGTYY
# Procedure, shortened: as §1
# ELF1 = ELF1 (Homo sapiens, UniProt P32519 1-619); settings: protein: recombinant; tags: N-terminal GST; dsDNA, one strand shown
# Chain of ELF1 (P32519 whole entry): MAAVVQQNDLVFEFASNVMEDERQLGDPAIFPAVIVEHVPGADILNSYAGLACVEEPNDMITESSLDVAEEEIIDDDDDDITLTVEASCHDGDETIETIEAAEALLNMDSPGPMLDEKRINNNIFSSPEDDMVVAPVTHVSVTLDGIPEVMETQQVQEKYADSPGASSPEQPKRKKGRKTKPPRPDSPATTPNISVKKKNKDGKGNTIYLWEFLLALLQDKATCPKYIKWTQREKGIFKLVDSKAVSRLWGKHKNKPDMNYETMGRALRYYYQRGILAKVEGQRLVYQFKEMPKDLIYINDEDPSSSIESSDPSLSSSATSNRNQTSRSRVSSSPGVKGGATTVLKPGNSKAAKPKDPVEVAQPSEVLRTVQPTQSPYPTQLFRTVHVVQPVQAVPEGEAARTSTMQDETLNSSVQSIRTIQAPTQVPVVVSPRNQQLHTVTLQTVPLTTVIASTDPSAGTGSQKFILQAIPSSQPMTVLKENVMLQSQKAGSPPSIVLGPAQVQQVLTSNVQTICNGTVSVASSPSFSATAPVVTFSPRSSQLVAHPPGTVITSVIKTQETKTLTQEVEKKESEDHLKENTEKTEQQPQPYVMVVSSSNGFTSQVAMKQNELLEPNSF
# Procedure, shortened: as §1
# EHF = molecular target: T5, EHF (Homo sapiens, UniProt Q9NZC4 1-300); settings: protein: recombinant; tags: N-terminal GST; dsDNA, one strand shown
# T5 sequence: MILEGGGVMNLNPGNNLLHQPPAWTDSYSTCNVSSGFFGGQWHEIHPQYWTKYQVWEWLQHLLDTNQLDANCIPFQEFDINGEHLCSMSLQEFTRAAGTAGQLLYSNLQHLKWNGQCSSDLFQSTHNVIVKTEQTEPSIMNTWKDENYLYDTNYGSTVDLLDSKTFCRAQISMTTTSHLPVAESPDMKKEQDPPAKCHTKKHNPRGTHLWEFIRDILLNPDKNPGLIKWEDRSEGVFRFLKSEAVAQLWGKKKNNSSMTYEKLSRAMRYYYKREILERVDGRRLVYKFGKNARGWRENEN
# Procedure, shortened: as §1
# SPI1 = SPI1 (Homo sapiens, UniProt P17947 1-270); settings: protein: recombinant; tags: N-terminal GST; dsDNA, one strand shown
# Procedure, shortened: as §1
# SPIB = SPIB (Homo sapiens, UniProt Q01892 1-262); settings: protein: recombinant; tags: N-terminal GST; dsDNA, one strand shown
# Chain of SPIB (Q01892 whole entry): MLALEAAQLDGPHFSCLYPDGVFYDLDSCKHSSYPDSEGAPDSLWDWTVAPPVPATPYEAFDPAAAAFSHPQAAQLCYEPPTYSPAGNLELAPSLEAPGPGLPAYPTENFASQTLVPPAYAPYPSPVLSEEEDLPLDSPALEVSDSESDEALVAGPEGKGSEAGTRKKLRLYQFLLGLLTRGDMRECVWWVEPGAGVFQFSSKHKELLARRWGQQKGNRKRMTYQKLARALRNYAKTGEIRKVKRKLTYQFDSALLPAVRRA
# Procedure, shortened: as §1
# ELK3 = molecular target: T6, ELK3 (Homo sapiens, UniProt P41970 1-407); settings: protein: recombinant; tags: N-terminal GST; dsDNA, one strand shown
# T6 sequence: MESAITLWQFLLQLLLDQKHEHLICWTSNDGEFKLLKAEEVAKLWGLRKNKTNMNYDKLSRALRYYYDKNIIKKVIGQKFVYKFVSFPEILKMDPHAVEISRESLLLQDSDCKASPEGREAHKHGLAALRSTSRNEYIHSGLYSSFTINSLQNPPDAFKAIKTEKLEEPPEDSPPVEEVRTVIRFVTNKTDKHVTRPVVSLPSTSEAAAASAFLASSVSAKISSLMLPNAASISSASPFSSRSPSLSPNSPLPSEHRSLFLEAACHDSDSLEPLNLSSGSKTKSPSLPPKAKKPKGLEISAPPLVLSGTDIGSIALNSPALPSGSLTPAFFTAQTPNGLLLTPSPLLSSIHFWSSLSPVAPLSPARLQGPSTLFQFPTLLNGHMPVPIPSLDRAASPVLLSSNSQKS
# Procedure, shortened: as §1
# FEV = molecular target: T7, FEV (Homo sapiens, UniProt Q99581 1-238); settings: protein: recombinant; tags: N-terminal GST; dsDNA, one strand shown
# T7 sequence: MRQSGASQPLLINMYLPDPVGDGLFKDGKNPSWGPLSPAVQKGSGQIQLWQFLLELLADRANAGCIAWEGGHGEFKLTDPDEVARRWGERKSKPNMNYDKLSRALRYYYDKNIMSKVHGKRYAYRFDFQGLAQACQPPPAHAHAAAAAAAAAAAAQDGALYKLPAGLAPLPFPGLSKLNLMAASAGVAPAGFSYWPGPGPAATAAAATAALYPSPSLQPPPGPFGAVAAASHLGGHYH
# Procedure, shortened: as §1
# ETV5 = ETV5 (Homo sapiens, UniProt P41161 1-510); settings: protein: recombinant; tags: N-terminal GST; dsDNA, one strand shown
# Chain of ETV5 (P41161 whole entry): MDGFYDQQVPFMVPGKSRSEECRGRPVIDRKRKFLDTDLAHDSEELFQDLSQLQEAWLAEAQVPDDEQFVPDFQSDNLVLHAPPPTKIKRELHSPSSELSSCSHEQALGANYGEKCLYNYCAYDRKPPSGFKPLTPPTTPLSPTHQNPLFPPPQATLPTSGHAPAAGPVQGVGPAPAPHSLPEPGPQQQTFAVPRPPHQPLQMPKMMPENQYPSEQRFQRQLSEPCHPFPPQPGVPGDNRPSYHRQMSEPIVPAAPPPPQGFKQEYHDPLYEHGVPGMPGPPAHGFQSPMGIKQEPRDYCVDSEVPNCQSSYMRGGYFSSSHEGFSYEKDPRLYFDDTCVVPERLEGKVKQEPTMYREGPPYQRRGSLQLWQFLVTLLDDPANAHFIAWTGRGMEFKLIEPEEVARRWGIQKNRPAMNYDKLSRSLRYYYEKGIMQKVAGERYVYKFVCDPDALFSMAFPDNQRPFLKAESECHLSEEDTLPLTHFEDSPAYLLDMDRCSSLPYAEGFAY
# Procedure, shortened: as §1
# HSF1 = HSF1 (Homo sapiens, UniProt Q00613 1-529); settings: protein: recombinant; tags: N-terminal GST; chain copies: 3; dsDNA, one strand shown
# Chain of HSF1 (Q00613 whole entry): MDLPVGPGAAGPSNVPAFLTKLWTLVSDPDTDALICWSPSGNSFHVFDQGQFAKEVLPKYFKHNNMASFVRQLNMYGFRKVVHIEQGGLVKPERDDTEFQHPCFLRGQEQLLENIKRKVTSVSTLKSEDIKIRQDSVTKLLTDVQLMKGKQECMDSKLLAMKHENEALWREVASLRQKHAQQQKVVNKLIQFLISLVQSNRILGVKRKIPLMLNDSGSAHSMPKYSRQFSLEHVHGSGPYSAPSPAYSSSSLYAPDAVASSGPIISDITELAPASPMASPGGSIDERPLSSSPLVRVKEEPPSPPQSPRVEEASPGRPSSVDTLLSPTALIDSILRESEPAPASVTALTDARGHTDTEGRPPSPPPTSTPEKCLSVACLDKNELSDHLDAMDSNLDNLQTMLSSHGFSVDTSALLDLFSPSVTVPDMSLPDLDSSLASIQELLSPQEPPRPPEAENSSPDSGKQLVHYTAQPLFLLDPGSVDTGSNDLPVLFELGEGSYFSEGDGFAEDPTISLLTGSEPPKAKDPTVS
# Procedure, shortened: as §1
# SPIC = molecular target: T8, SPIC (Homo sapiens, UniProt Q8N5J4 1-248); settings: protein: recombinant; tags: N-terminal GST; dsDNA, one strand shown
# T8 sequence: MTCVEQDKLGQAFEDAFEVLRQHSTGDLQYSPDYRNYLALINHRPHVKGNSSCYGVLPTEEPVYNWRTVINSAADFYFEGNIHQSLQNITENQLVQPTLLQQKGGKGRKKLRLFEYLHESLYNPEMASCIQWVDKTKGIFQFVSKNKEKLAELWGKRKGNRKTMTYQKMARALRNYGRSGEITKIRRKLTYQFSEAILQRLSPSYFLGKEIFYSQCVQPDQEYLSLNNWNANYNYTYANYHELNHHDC
# Procedure, shortened: as §1
# ELF4 = ELF4 (Homo sapiens, UniProt Q99607 1-663); settings: protein: recombinant; tags: N-terminal GST; dsDNA, one strand shown
# Chain of ELF4 (Q99607 whole entry): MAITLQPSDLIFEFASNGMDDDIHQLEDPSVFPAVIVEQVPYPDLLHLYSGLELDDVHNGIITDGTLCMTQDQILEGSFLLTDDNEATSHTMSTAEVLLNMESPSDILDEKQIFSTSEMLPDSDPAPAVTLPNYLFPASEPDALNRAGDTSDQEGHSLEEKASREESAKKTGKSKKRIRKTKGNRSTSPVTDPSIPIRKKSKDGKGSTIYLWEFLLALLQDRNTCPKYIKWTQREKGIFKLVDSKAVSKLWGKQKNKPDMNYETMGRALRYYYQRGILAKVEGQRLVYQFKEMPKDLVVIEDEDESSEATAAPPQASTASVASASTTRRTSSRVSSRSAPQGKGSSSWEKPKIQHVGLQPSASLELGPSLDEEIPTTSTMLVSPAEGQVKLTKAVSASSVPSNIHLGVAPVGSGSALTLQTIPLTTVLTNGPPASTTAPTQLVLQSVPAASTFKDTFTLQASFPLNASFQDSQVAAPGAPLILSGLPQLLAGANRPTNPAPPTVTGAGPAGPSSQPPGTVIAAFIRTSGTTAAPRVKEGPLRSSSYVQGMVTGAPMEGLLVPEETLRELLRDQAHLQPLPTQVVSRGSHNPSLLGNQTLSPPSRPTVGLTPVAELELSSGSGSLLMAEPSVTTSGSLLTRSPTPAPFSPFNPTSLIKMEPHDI
# Procedure, shortened: as §1
# ELK4 = molecular target: T9, ELK4 (Homo sapiens, UniProt P28324-2 1-405); settings: protein: recombinant; tags: N-terminal GST; dsDNA, one strand shown
# T9 sequence: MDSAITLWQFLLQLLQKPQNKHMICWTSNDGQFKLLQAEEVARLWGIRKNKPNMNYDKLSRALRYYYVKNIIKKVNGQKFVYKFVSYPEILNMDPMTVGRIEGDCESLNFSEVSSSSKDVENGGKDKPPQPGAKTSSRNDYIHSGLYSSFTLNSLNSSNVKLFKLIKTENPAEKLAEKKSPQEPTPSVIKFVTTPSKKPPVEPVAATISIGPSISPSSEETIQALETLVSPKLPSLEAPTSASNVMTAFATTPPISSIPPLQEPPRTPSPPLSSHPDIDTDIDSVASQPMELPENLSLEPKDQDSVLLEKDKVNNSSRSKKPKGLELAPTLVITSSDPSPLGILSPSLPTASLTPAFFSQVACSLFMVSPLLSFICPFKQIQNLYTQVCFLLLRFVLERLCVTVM
# Procedure, shortened: as §1
# ETV2 = molecular target: T10, ETV2 (Homo sapiens, UniProt O00321 1-342); settings: protein: recombinant; tags: N-terminal GST; dsDNA, one strand shown
# T10 sequence: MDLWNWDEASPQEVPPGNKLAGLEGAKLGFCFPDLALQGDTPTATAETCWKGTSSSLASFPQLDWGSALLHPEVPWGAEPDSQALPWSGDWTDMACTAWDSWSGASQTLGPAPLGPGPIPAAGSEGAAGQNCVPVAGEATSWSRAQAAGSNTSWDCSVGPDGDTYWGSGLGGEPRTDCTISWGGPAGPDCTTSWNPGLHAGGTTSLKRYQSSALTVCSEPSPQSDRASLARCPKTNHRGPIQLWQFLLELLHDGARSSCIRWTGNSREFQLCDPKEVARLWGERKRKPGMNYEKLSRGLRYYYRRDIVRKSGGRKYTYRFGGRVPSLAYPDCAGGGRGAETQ
# Procedure, shortened: as §1
# ELF3 = molecular target: T11, ELF3 (Homo sapiens, UniProt P78545 1-371); settings: protein: recombinant; tags: N-terminal GST; dsDNA, one strand shown
# T11 sequence: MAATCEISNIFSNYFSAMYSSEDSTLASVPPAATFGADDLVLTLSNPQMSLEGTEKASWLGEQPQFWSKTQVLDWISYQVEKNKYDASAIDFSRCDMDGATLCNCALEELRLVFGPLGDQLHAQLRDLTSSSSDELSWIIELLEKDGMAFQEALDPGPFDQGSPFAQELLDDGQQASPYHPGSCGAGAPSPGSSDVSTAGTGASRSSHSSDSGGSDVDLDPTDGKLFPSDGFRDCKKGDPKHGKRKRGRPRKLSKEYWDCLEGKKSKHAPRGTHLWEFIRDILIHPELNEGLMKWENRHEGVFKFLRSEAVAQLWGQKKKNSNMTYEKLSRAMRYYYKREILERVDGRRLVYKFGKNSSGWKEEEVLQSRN
# Procedure, shortened: as §1
# ETV1 = ETV1 (Homo sapiens, UniProt P50549 1-477); settings: protein: recombinant; tags: N-terminal GST; dsDNA, one strand shown
# Chain of ETV1 (P50549 whole entry): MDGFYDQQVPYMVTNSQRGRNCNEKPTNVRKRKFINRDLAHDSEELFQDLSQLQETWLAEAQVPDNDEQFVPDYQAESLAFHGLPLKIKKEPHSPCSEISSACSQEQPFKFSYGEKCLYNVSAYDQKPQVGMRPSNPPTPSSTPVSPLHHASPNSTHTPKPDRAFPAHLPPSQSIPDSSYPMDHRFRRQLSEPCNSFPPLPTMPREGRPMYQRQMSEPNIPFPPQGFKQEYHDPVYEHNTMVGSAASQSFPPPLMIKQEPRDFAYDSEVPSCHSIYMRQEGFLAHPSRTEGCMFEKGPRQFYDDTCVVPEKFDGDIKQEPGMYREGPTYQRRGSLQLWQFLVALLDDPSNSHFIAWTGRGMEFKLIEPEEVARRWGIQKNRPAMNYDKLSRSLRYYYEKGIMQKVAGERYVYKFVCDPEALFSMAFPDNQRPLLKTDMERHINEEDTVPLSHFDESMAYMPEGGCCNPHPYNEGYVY
# Procedure, shortened: as §1
sequence,measurement,setting,value
TCTGTC,binding signal,FLI1,"1.16 fold enrichment (6-mer frequency, TF over GST control)"
same,binding signal,ELK1,"1.13 fold enrichment (6-mer frequency, TF over GST control)"
same,binding signal,GABPA,"1.16 fold enrichment (6-mer frequency, TF over GST control)"
same,binding signal,ERG,"1.17 fold enrichment (6-mer frequency, TF over GST control)"
same,binding signal,ELF1,"1.12 fold enrichment (6-mer frequency, TF over GST control)"
same,binding signal,EHF,"1.14 fold enrichment (6-mer frequency, TF over GST control)"
same,binding signal,SPI1,"1.1 fold enrichment (6-mer frequency, TF over GST control)"
same,binding signal,SPIB,"1.05 fold enrichment (6-mer frequency, TF over GST control)"
same,binding signal,ELK3,"1.17 fold enrichment (6-mer frequency, TF over GST control)"
same,binding signal,FEV,"1.13 fold enrichment (6-mer frequency, TF over GST control)"
same,binding signal,ETV5,"1.18 fold enrichment (6-mer frequency, TF over GST control)"
same,binding signal,HSF1,"1.07 fold enrichment (6-mer frequency, TF over GST control)"
same,binding signal,SPIC,"1.3 fold enrichment (6-mer frequency, TF over GST control)"
same,binding signal,ELF4,"1.13 fold enrichment (6-mer frequency, TF over GST control)"
same,binding signal,ELK4,"1.27 fold enrichment (6-mer frequency, TF over GST control)"
same,binding signal,ETV2,"1.19 fold enrichment (6-mer frequency, TF over GST control)"
same,binding signal,ELF3,"1.19 fold enrichment (6-mer frequency, TF over GST control)"
same,binding signal,ETV1,"1.23 fold enrichment (6-mer frequency, TF over GST control)"
